Compounds with a hit are over-represented: about 2.4% of the library has one in this group of screens.
L3MBTL1 block = qHTS Assay for the Inhibitors of L3MBTL1; 0.66% of 230,000 active; AlphaScreen L3MBTL1–H3K9me1 peptide binding; Potency, µM (titrated, usually from 57.1 µM), for inactives: at the top dose activity, negative = inhibition, actives largely listed as inhibitors; note: % is set by controls: 0 for no effect and ±100 for the full control effect; nearly all actives have a fitted effect of over 60% in size
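L3MBTL1 (50 nM) pre-complexed 30 min with biotinylated H3(1-15)K9me1 peptide (75 nM), then compounds added for 30 min at room temperature; AlphaScreen streptavidin donor/nickel chelate acceptor beads (10 ug/mL final) read after 30 min dark incubation.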
POLH inh = qHTS for Inhibitors of Polymerase Eta | 1.2% of 390,000 active | DNA polymerase eta (Homo sapiens), Q9Y253 | Potency, µM (series often up to 114 µM), for the others: at the highest dose activity change, negative = inhibition, most hits filed as inhibitors | AID 588591, 2011 | recombinant Pol eta, fluorescent DNA replication assay; note: % is set by controls: 0 for no effect and ±100 for the full control effect
Target sequence (Q9Y253 whole entry, looked up): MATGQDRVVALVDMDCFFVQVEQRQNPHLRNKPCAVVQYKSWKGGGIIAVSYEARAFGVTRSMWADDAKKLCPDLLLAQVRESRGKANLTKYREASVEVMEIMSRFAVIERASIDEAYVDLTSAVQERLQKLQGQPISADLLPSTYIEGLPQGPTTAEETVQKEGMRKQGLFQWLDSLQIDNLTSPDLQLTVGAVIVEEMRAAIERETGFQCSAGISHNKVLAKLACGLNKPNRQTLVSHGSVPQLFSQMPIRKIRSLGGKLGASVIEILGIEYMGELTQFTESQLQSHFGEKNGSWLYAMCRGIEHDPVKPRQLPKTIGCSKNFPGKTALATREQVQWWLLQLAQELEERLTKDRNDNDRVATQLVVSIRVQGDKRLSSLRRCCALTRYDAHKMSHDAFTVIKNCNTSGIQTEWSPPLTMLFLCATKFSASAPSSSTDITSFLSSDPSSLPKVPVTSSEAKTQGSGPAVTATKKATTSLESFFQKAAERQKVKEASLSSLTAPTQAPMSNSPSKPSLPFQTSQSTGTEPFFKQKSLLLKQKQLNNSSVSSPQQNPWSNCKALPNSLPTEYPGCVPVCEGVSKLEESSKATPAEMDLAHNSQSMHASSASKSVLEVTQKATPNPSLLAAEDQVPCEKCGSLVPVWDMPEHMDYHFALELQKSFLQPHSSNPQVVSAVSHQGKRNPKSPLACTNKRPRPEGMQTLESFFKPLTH
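Pol eta (10 nM) was preincubated with compounds for 15 min at room temperature, after which fluorescent replication substrate (50 nM final) was added to start the reaction. Fluorescence was read kinetically at 0 and 10 min.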
Pol kappa inh = qHTS for Inhibitors of Polymerase Kappa | DNA polymerase kappa (Homo sapiens), Q9UBT6 | AID 588579, 2011 | 0.53% of 400,000 active | purified Pol kappa, fluorescent DNA synthesis assay, 10 min | Potency, µM (series often up to 107 µM), inactives show at the top dose activity, negative = inhibition, most hits filed as inhibitors; note: % is set by controls: 0 for no effect and ±100 for the full control effect
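Enzyme at 10 nM met test compounds for 15 min at room temperature. Substrate addition (50 nM final) began the reaction, which was monitored by fluorescence at 0 and 10 min.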
POLB inh = qHTS Assay for Inhibitors of DNA Polymerase Beta | Pol beta primer extension/strand displacement, fluorescence kinetic | P06746 | AID 485314, 2010 | Potency, µM (series often up to 114 µM), inactives show at the top dose activity change, negative = inhibition, actives largely listed as inhibitors | 1.3% of 340,000 active; note: % is set by controls: 0 for no effect and ±100 for the full control effect
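Enzyme-only controls used 10 nM Pol beta; buffer lacking enzyme served as negative control. Compound preincubated 15 min, then 50 nM substrate added; 0 and 10 min reads at room temperature.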
POLI inh = qHTS for Inhibitors of Polymerase Iota. DNA polymerase iota (Homo sapiens), Q9UNA4. Pol iota fluorescent replication assay, 10 min. Potency, µM (series often up to 115 µM), for the others: at the top dose activity, negative = inhibition, usual class: inhibitors. 1% of 390,000 active
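Pol iota at 10 nM preincubated 15 min with compounds at room temperature; reaction started with fluorescent substrate, 50 nM final. Fluorescence read kinetically at 0 and 10 min; buffer-only wells as negative control.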
Numbers without * were called inactive; u = inconclusive; x = no result given; [ ] = another dose, or the depositor's remark. Calls come from the whole dose curve; as a rule, active = well fitted curve in the direction sought with a large enough effect; inconclusive = small, poorly fitted or top-dose-only effect, or another doubt; inactive = no such curve, though single readings can be large; an effect the other way counts as inactive or inconclusive. Potency is the fitted concentration of half-maximal effect.

SMILES	L3MBTL1 block	POLH inh	Pol kappa inh	POLB inh	POLI inh
COCCOC(=O)c1[nH]c2c(c1C)C(=O)CC(c1ccccc1)C2 (configuration not stated)	-8%	-11%	-4%	-18%	5%
Cc1ccc(S(=O)(=O)N2CCN(C(=O)Cc3ccc(S(=O)(=O)N4CCOCC4)s3)CC2)cc1	x	3%	4%	10%	2%
CC(C)(C)CC(C)(C)N=C1Nc2ccc(Cl)cc2N[C@]12C[C@H]1CCCC(=O)N3CC[C@@H](C2)[C@@H]13	x	x	-17%	x	14%
O=C(CSc1nnc2scc(-c3ccc(Cl)cc3)n12)Nc1ccc(F)cc1	x	x	-11%	-21%	-6%
Nc1cc(=O)[nH]c(SCC(=O)N2N=C(c3ccc4ccccc4c3)CC2c2ccccc2)n1 (configuration not stated)	x	u	-8%	5%	45µM*
COc1ccc(C=NNc2ccc(S(=O)(=O)Nc3ccccc3C(=O)O)cc2[N+](=O)[O-])c(OC)c1	u	50µM*	u	x	u
CCN(CC(=O)Nc1ccc(OC)cc1)C(=O)Cc1cccs1	u	56µM*	u	x	32µM*
O=S(=O)(Nc1nc2ccc(S(=O)(=O)N3CCCC3)cc2s1)c1ccc(F)cc1	x	89µM*	-28%	-2%	u
Cc1cccc(NC(=O)CSc2ncc3c(n2)-c2ccccc2N(Cc2ccc(F)cc2)S3(=O)=O)c1C	x	-5%	-14%	3%	11%
COc1ccccc1CNc1ccc(N2CCCCC2)cc1	u	4%	-6%	-10%	u
CCC1C/C(=C\c2cc(OC)c(OC)cc2OC)C(=O)/C(=C/c2cc(OC)c(OC)cc2OC)C1 (configuration not stated)	x	u	-23%	-6%	u
O=C(NN1C(=O)/C(=C/c2ccc(O)cc2)SC1=S)c1cccc(O)c1	-10%	3%	-26%	-15%	u
Cc1ccc(C)c(NC(=O)Cn2nnc(C(=O)NCc3ccccc3Cl)c2N)c1	x	-16%	-11%[60.1 µM]	35µM*	u
COc1ccc(-n2c(SCC(=O)NCc3ccco3)nc3sc4c(c3c2=O)CCN(C)C4)cc1	x	u	-24%	u	32µM*
O=C(OCC(=O)N1N=C(c2ccc(Cl)cc2)CC1c1ccco1)c1cncc(Br)c1 (configuration not stated)	u	45µM*	u	x	u
Fc1ccc(/C=N/Nc2nccnc2Cl)cc1	21%	-23%	-16%	32%	18%
Cc1cccc(-n2c3nc(=O)[nH]c(=O)c-3cc3c(Cl)cccc32)c1C	x	-11%	-14%	-8%	-14%
O=C1c2ccccc2-c2onc3ccc(NCc4ccco4)c1c23	-3%	u	-26%	u	u
O=C(O)c1ccccn1	14µM*	-13%	0%	x	u
CC(=O)c1sc2nc(-c3ccco3)ccc2c1N	-22%	28µM*	79µM*	13µM*	5µM*
C=C[C@@H]1[C@@H](C)[C@H](C)C(=O)C([C@H](O)C(C)C)[C@@H]1C (some centres not stated)	x	x	8%	x	-29%
CC(C)(C)c1cc(-c2csc(Nc3ccccc3)[n+]2Cc2ccc(C(=O)O)cc2)cc(C(C)(C)C)c1O	-18%	32µM*	0%	-18%	u
O=C(Cl)COCc1ccccc1	x	x	4%[60.1 µM]	x	x
CC(C)N1CCN(Cc2cccc(-c3ccco3)c2)CC1CCO (configuration not stated)	u	-20%	-7%	10µM*	41%
Cc1cccc(C)c1OCC(=O)N/N=C/C=C/c1ccco1	x	17%	-11%	-1%	-3%
SMILES	L3MBTL1 block	POLH inh	Pol kappa inh	POLB inh	POLI inh
CCc1ccccc1NC(=O)c1cnc(N2CCCCC2)c2ccccc12	x	-3%	-3%[60.1 µM]	14%	15%
CNc1ccc(C=C2c3ccccc3-c3ccccc32)cc1	x	x	-11%	x	10%
O=c1oc2ccccc2c2c1C1O[C@](c3ccsc3)(Cc3c1ccc1ccccc31)O2	x	x	x	13µM*	x
CCOC(=O)c1cc(OC(=O)c2ccc(C)cc2)n(-c2ccccc2)n1	x	-9%	7%	10%	-2%
O=C(CSc1nc(-c2cccs2)nc2cc(=O)[nH]n12)Nc1ccccc1	x	u	u	-21%	89µM*
CCCn1c(/C=C/c2ccco2)nc2ccccc21	-71%	13µM*	-36%	22µM*	45µM*
C=CCn1c(SCC(=O)c2ccc(CNC(C)=O)o2)nc2ccccc2c1=O	x	u	u	u	16µM*
COc1ccc(/C=C\c2nc(=O)c3ccccc3o2)cc1	x	-3%	-21%	23%	29%
CCN(CC(=O)Nc1ccccc1C(F)(F)F)C(=O)c1cc2c(s1)CCCCC2	5%	-13%	-14%	x	15%
COc1ccc(-c2ccc(/C=C3/C(=N)N4C=CSC4=NC3=O)o2)c([N+](=O)[O-])c1	-2%	20µM*	-19%	35µM*	u
COc1c(Cl)cc(C(=O)NN)cc1Cl	14%	0%	-6%	-1%	55%
O=C(CSc1nc2c([nH]c3ccccc32)c(=O)n1-c1ccc(Cl)cc1)N1CCOCC1	x	-7%	-4%[60.1 µM]	1%	5%
Cc1ccc(-c2nnc(SCC(=O)Nc3sc(C)c(C)c3C#N)n2C)cc1	-1%	u	-7%	22µM*	9%
COc1ccccc1CC1CC(=O)N(c2ccc([N+](=O)[O-])cc2)C1=O (configuration not stated)	x	0%	x	x	x
CC(=O)Nc1ccc(/C=C/c2nc(-c3ccccc3O)n[nH]2)cc1	x	1%	9%	9%	33%
COc1ccc(NC(=O)c2ccc3c(=O)n4nc(Nc5ccccc5C)sc4nc3c2)cc1	x	u	-13%[60.1 µM]	4µM*	-11%
COc1ccc(CCNC(=O)CCCCn2c(=O)c3ccccc3n(Cc3cccc(C)c3)c2=O)cc1OC	x	-18%	3%	0%	17%
O=C(O)c1ccc(C=NN=Cc2ccco2)cc1	x	9%	-16%	x	-15%
CCC(CC)C(=O)Nc1nnc2n1CCS2	x	-18%	-2%[60.1 µM]	1%	33%
O=c1c(-c2ccccc2)coc2cc(O)cc(O)c12	x	x	1.8µM*	x	x
C=CCOc1ccc(/C=C2\C(=N)N3N=C(S(=O)(=O)CC)SC3=NC2=O)cc1OC	x	40µM*	-4%	-3%	u
O=C(N/N=C/c1ccco1)C1CC1c1ccccc1 (configuration not stated)	u	u	u	16µM*	32µM*
CCNC(=O)C1CC(=O)N(Cc2ccc3c(c2)OCO3)C(=Nc2ccc(F)cc2)S1 (configuration not stated)	9%	0%	-7%	u	-10%
